# According to PubChem BioAssay (EPA / NIEHS):
# Results filed as inconclusive are left out. Active and inactive are the calls of the source. Rule for the calls: active = hit-call score of the fitted dose curve at least 0.9, where 1 is the maximum; inconclusive = response in the unintended direction; inactive = score below 0.9.
# Experiments:
# [1] = TOX21_p53_BLA_p2_viability: Viability Assessment in the Tox21 HCT-116 p53 Agonism Beta-lactamase Assay, Phase 2 (AID 2283591);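 note: compound exposure lasted 16 h at 37 °C; actives lower the ATP signal meaning cytotoxicity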
# How it was run: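 HCT-116 p53-bla cells (4000/well) rested 5 h at 37C, then received compounds in DMSO (217-fold dilution) for 16 h at 37C, 5% CO2. After the CCF4 read, CellTiter-Glo was added; ATP luminescence was read after 30 min at room temperature.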
# [2] = target: Cellular tumor antigen p53 (Homo sapiens) (UniProt P04637); test: TOX21_p53_BLA_p2_ratio: Tox21 HCT-116 p53 Agonism Beta-lactamase Assay, Ratio, Phase 2 (AID 2283592)
# Sequence of Cellular tumor antigen p53 (Homo sapiens) (P04637 whole entry, looked up): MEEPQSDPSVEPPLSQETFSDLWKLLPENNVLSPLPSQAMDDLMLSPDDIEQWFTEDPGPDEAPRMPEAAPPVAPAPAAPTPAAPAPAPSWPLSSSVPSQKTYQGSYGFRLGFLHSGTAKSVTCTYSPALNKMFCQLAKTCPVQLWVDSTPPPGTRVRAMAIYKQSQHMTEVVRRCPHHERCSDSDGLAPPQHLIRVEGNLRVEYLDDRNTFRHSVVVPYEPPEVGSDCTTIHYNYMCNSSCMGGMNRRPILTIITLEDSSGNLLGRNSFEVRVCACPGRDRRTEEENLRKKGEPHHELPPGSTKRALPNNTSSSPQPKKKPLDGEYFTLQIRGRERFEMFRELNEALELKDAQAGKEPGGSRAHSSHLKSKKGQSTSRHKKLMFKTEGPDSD
# How it was run: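 Human colon HCT116 cells with an inducible p53 beta-lactamase reporter are exposed to test chemicals for 16 h at 37C. Reporter induction is read as the 460/530 nm emission ratio after CCF4-AM loading, normalized to DMSO.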
# [3] = TOX21_p53_BLA_p3_viability: Viability Assessment in the Tox21 HCT-116 p53 Agonism Beta-lactamase Assay, Phase 3 (AID 2283593);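 note: cells exposed to compound for 16 h before reading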
# How it was run: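 HCT-116 cells (4000/well) rested 5 h at 37C, then got DMSO compounds by pin tool (217-fold dilution) for 16 h at 37C, 5% CO2. After the bla read, CellTiter-Glo was added and luminescence read at 30 min, room temperature.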
# [4] = target: Cellular tumor antigen p53 (Homo sapiens) (UniProt P04637); test: TOX21_p53_BLA_p3_ratio: Tox21 HCT-116 p53 Agonism Beta-lactamase Assay, Ratio, Phase 3 (AID 2283596)
# How it was run: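 HCT116 p53-bla cells (4000/well) given compound in DMSO (217-fold dilution) after 5 h, incubated 16 h at 37C. CCF4-AM substrate 2 h at room temperature; 460/530 nm emission ratio, gain fitted against DMSO.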
# [5] = TOX21_p53_BLA_p4_viability: Viability Assessment in the Tox21 HCT-116 p53 Agonism Beta-lactamase Assay, Phase 4 (AID 2283597);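 note: hits lower the luminescence signal meaning cytotoxicity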
# How it was run: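 Luminescent ATP readout (CellTiter-Glo, 30 min, room temperature) in the same wells as the p53 bla ratio. HCT116 cells were treated for 16 h at 37C with DMSO-dissolved compounds.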
# [6] = target: Cellular tumor antigen p53 (Homo sapiens) (UniProt P04637); test: TOX21_p53_BLA_p5_ratio: Tox21 HCT-116 p53 Agonism Beta-lactamase Assay, Ratio, Phase 5 (AID 2283599)
# How it was run: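 HCT-116 cells carrying a p53-inducible beta-lactamase reporter were seeded at 4000 cells/well and dosed after 5 h with compound in DMSO (217-fold dilution). After 16 h at 37C, CCF4-AM substrate was added for 2 h, and the 460/530 nm emission ratio was scored as gain-of-signal versus DMSO.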
# [7] = TOX21_p53_BLA_p5_viability: Viability Assessment in the Tox21 HCT-116 p53 Agonism Beta-lactamase Assay, Phase 5 (AID 2283600)
# How it was run: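 Seeded cells (4000/well) settle 5 h before compound addition. Plates then incubate 16 h at 37C, receive FRET substrate for 2 h, and finally CellTiter-Glo, with luminescence measured after a 30 min room-temperature incubation.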
# [8] = target: Cellular tumor antigen p53 (Homo sapiens) (UniProt P04637); test: TOX21_p53_BLA_p4_ratio: Tox21 HCT-116 p53 Agonism Beta-lactamase Assay, Ratio, Phase 4 (AID 2283601)
# How it was run: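 HCT116 cells carrying an inducible beta-lactamase reporter were plated at 4000 cells/well, rested 5 h, then exposed to compounds in DMSO (217-fold dilution) for 16 h at 37C. CCF4-AM substrate was loaded 2 h at room temperature; 460/530 nm emission ratio scored gain-of-signal versus DMSO.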
Structure (SMILES),outcome [1],outcome [2],outcome [3],outcome [4],outcome [5],outcome [6],outcome [7],outcome [8],AC50 [1],AC50 [2],AC50 [4],AC50 [5],AC50 [6],AC50 [8],AC50 [3],AC50 [7]
C[N+]1([O-])CCOCC1,inactive,inactive,inactive,inactive,inactive,inactive,inactive,inactive,–,–,–,–,–,–,–,–
CC(C)COCC(CN(Cc1ccccc1)c1ccccc1)N1CCCC1 (stereo unspecified),inactive,inactive,inactive,inactive,inactive,inactive,inactive,inactive,–,–,–,–,–,–,–,–
Cc1ccccn1,inactive,inactive,inactive,inactive,inactive,inactive,inactive,inactive,–,–,–,–,–,–,–,–
O=C(NCC1CCCCN1)c1cc(OCC(F)(F)F)ccc1OCC(F)(F)F (stereo unspecified),inactive,inactive,inactive,inactive,inactive,inactive,inactive,inactive,–,–,–,–,–,–,–,–
[O-][N+](=Nc1ccccc1)c1ccccc1,inactive,inactive,inactive,inactive,inactive,inactive,inactive,inactive,–,–,–,–,–,–,–,–
Cc1cc(/C=C/c2ccc3cc(N(C)C)ccc3[n+]2C)c(C)n1-c1ccccc1,–,–,inactive,–,–,–,inactive,–,16.7 µM (active),13.4 µM (active),16.1 µM (active),16.6 µM (active),15.8 µM (active),20.1 µM (active),–,–
Cc1c(C(=O)NN2CCCCC2)nn(-c2ccc(Cl)cc2Cl)c1-c1ccc(Cl)cc1,–,inactive,–,inactive,–,–,–,inactive,28.3 µM (active),–,–,21.4 µM (active),37.8 µM (active),–,23 µM (active),23 µM (active)
CCCN1C[C@H](CSC)C[C@@H]2c3cccc4[nH]cc(c34)C[C@H]21,inactive,inactive,inactive,inactive,inactive,inactive,inactive,inactive,–,–,–,–,–,–,–,–
CCOC(=O)Oc1c(OC)cc(C(=O)O[C@@H]2C[C@@H]3CN4CCc5c([nH]c6cc(OC)ccc56)[C@H]4C[C@@H]3[C@H](C(=O)OC)[C@H]2OC)cc1OC,inactive,inactive,inactive,inactive,inactive,inactive,inactive,inactive,–,–,–,–,–,–,–,–
Cc1ccc2nc(N)[nH]c(=O)c2c1Sc1ccncc1,inactive,–,–,–,inactive,inactive,inactive,inactive,–,2.17 µM (active),3.22 µM (active),–,–,–,3.66 µM (active),–
CCCC1([C@H](O)C/C=C/[C@H]2[C@H](O)CC(=O)[C@@H]2CCCCCCC(=O)OC)CCC1,inactive,inactive,inactive,inactive,–,inactive,inactive,inactive,–,–,–,36.3 µM (active),–,–,–,–
O=C(NOC[C@H](O)CO)c1ccc(F)c(F)c1Nc1ccc(I)cc1F,inactive,inactive,inactive,inactive,inactive,inactive,inactive,inactive,–,–,–,–,–,–,–,–
CCC(C)[C@H]1O[C@]2(C=C[C@@H]1C)C[C@@H]1C[C@@H](C/C=C(\C)[C@@H](O[C@H]3C[C@H](OC)[C@@H](O[C@H]4C[C@H](OC)[C@H](NC(C)=O)[C@H](C)O4)[C@H](C)O3)[C@@H](C)/C=C/C=C3\CO[C@@H]4[C@H](O)C(C)=C[C@@H](C(=O)O1)[C@]34O)O2 (stereo partly specified),–,–,–,–,–,–,–,–,13 µM (active),15 µM (active),34.5 µM (active),9.38 µM (active),22.3 µM (active),12 µM (active),23 µM (active),15.8 µM (active)
CC(C)(C)CC(C)(C)c1ccccc1O,–,–,–,–,–,–,–,–,74.6 µM (active),75.3 µM (active),77.8 µM (active),65.9 µM (active),81.5 µM (active),81.7 µM (active),68.9 µM (active),68 µM (active)
Nc1c2c(nc3c1CCC3)CCCC2,inactive,inactive,inactive,inactive,inactive,inactive,inactive,inactive,–,–,–,–,–,–,–,–
CN1[C@@H]2CC[C@H]1CC(OC(=O)C(O)c1ccccc1)C2 (stereo partly specified),inactive,inactive,inactive,inactive,inactive,inactive,inactive,inactive,–,–,–,–,–,–,–,–
CC(C)(C)NCC(O)CSc1nc(-c2ccc(C(N)=O)s2)cs1 (stereo unspecified),inactive,inactive,inactive,inactive,inactive,inactive,inactive,inactive,–,–,–,–,–,–,–,–
CC(C)C[C@H](NC(=O)CNC(=O)[C@H](Cc1ccc(O)cc1)NC(=O)[C@H](CO)NC(=O)[C@H](Cc1c[nH]c2ccccc12)NC(=O)[C@H](Cc1cnc[nH]1)NC(=O)[C@@H]1CCC(=O)N1)C(=O)N[C@@H](CCCN=C(N)N)C(=O)N1CCC[C@H]1C(=O)NCC(N)=O (stereo in doubt),inactive,inactive,inactive,inactive,inactive,inactive,inactive,inactive,–,–,–,–,–,–,–,–
Nc1cc(S(=O)(=O)O)cc2cc(S(=O)(=O)O)cc(O)c12,inactive,inactive,inactive,inactive,inactive,inactive,inactive,inactive,–,–,–,–,–,–,–,–
CC1(C)S[C@@H]2[C@H](NC(=O)Cc3ccccc3)C(=O)N2[C@H]1C(=O)O (tested in a mixture with another compound),inactive,inactive,inactive,inactive,inactive,inactive,inactive,inactive,–,–,–,–,–,–,–,–
Clc1ccc(C(Cn2ccnc2)OCc2c(Cl)cccc2Cl)c(Cl)c1 (stereo unspecified),inactive,–,inactive,–,inactive,inactive,inactive,–,–,17.7 µM (active),17.9 µM (active),–,–,16.7 µM (active),–,–
CO[Si](CCCNc1ccccc1)(OC)OC,inactive,inactive,inactive,inactive,inactive,inactive,inactive,inactive,–,–,–,–,–,–,–,–
